Among the test systems are SR leukemia; RPMI-8226 leukemia; OVCAR-8 ovarian; OVCAR-5 ovarian; OVCAR-4 ovarian; SK-OV-3 ovarian; IGROV1 ovarian; OVCAR-3 ovarian; HS 578T breast; NCI/ADR-RES ovarian.
What all share (test): NCI-60 one-dose screen, 48 h (100 = growth as untreated, 0 = no growth, -100 = all killed)
Common to all, as to details: 10 µM

The panel holds about 83,000 compounds, 20% with a hit somewhere; the sample as a whole holds those more often.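 Growth was measured after 48 h exposure to one concentration of compound in 96-well plates. Values under 10 count as active.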 A number with no mark means an inactive call. Active and inactive are the calls of the source.

Take `CC(C)N(CCOc1cccc(-c2nc3sccn3c2-c2ccnc(S(C)(=O)=O)n2)c1)C(C)C`: the growth in the assay with SR leukemia was 64.3%; in the assay on RPMI-8226 leukemia, 37.7%; with OVCAR-8 ovarian it was 79.2%; in the assay with OVCAR-5 ovarian, 115%; in the assay on OVCAR-4 ovarian, 64.5%; in the assay on SK-OV-3 ovarian, 85.7%. For the same compound, the growth in the assay with IGROV1 ovarian was 94.7%; in the assay on OVCAR-3 ovarian, 90.6%; in the assay on HS 578T breast it was 95.8%; in the assay on NCI/ADR-RES ovarian it was 89.5%.

On to `CC(C)N(CCOc1ccc(-c2nc3sccn3c2-c2ccnc(S(C)(=O)=O)n2)cc1)C(C)C`, for which the growth was 74.4% in the assay on SR leukemia; 71.2% in the assay on RPMI-8226 leukemia; 90.6% in the assay on OVCAR-8 ovarian; 104% in the assay with OVCAR-5 ovarian; 72% in the assay on OVCAR-4 ovarian; 90.3% in the assay on SK-OV-3 ovarian. In addition, the growth was 96.2% with IGROV1 ovarian, 72.8% in the assay on OVCAR-3 ovarian, 76.6% in the assay on HS 578T breast and 89.2% with NCI/ADR-RES ovarian.

As to `Cc1c(Cl)cccc1NC(=O)CCCl`, the growth in the assay on SR leukemia is 84.1%; in the assay with RPMI-8226 leukemia, 90.6%; in the assay on OVCAR-8 ovarian it was 94.2%; in the assay on OVCAR-5 ovarian, 106%; with OVCAR-4 ovarian, 111%; with SK-OV-3 ovarian, 104%. In addition, the growth is 104% in the assay with IGROV1 ovarian, 102% in the assay with OVCAR-3 ovarian, 104% in the assay with HS 578T breast and 105% in the assay with NCI/ADR-RES ovarian.

As to `COc1cccc(-c2nc3sccn3c2-c2cccc(S(C)(=O)=O)c2)c1`, the growth with SR leukemia is 94.7%; in the assay with RPMI-8226 leukemia it was 95.9%; with OVCAR-8 ovarian it was 101%; in the assay with OVCAR-5 ovarian it was 96.3%; in the assay with OVCAR-4 ovarian it was 107%; in the assay on SK-OV-3 ovarian, 114%. For the same compound, the growth with IGROV1 ovarian is 99%; with OVCAR-3 ovarian, 113%; in the assay on HS 578T breast it was 99.3%; with NCI/ADR-RES ovarian, 92.5%.

As for `COc1cc(-c2nn(-c3cccc(NC(=O)NCCNS(=O)(=O)c4ccc(Cl)cc4)c3)cc2-c2ccncc2)ccc1Cl`, the growth in the assay on SR leukemia is 1.18% (active); in the assay with RPMI-8226 leukemia it was -2.02% (active); in the assay with OVCAR-8 ovarian it was 8.88% (active); in the assay with OVCAR-5 ovarian, 27.9%; in the assay on OVCAR-4 ovarian it was 33.3%; with SK-OV-3 ovarian, 19.3%. Moreover, the growth in the assay with IGROV1 ovarian was 25.2%; with OVCAR-3 ovarian, 2.8% (active); in the assay on HS 578T breast it was 18.8%; with NCI/ADR-RES ovarian, 71%.

As for `CN1CCN(CCC(=O)Nc2cccc(-n3cc(-c4ccncc4)c(-c4ccc(Cl)c(O)c4)n3)c2)CC1`, the growth in the assay with SR leukemia is 5.5% (active); in the assay with RPMI-8226 leukemia it was 19.9%; with OVCAR-8 ovarian it was 54.8%; in the assay on OVCAR-5 ovarian it was 67.7%; with OVCAR-4 ovarian it was 56%; in the assay on SK-OV-3 ovarian, 46.2%. In addition, the growth with IGROV1 ovarian is 55.8%; in the assay on OVCAR-3 ovarian, 14.4%; with HS 578T breast, 43.1%; with NCI/ADR-RES ovarian, 29.7%.

In the case of `CCOC(=O)CC(S(=O)(=O)c1ccccc1)S(=O)(=O)c1ccccc1`, the growth in the assay with SR leukemia was 89.1%; in the assay on RPMI-8226 leukemia it was 97.4%; in the assay on OVCAR-8 ovarian, 103%; in the assay on OVCAR-5 ovarian, 109%; with OVCAR-4 ovarian, 94%; in the assay on SK-OV-3 ovarian, 112%. For the same compound, the growth in the assay with IGROV1 ovarian is 107%; in the assay on OVCAR-3 ovarian it was 63.1%; with HS 578T breast it was 105%; with NCI/ADR-RES ovarian, 104%.

On to `Nc1ncnc2c1ncn2C1(CO)OCC(O)C(O)C1O` (centres undefined), for which the growth is 109% in the assay with SR leukemia; 104% in the assay with RPMI-8226 leukemia; 102% in the assay on OVCAR-8 ovarian; 109% in the assay with OVCAR-5 ovarian; 111% in the assay with OVCAR-4 ovarian; 98.2% with SK-OV-3 ovarian. Further, the growth is 105% in the assay on IGROV1 ovarian, 103% in the assay with OVCAR-3 ovarian, 104% in the assay on HS 578T breast and 98.6% with NCI/ADR-RES ovarian.

In the case of `CC[C@@H]1NC(=O)[C@H]([C@H](O)[C@H](C)C/C=C/c2ccc(CN3C(=O)CCCC3=O)cc2)N(C)C(=O)[C@H](C(C)C)N(C)C(=O)[C@H](CC(C)C)N(C)C(=O)[C@H](CC(C)C)N(C)C(=O)[C@@H](C)NC(=O)[C@H](C)NC(=O)[C@H](CC(C)C)N(C)C(=O)[C@H](C(C)C)NC(=O)[C@H](CC(C)C)N(C)C(=O)CN(C)C1=O`, the growth in the assay with SR leukemia was -2.59% (active); in the assay on RPMI-8226 leukemia it was 9.26% (active); in the assay on OVCAR-8 ovarian it was 68.4%; in the assay on OVCAR-5 ovarian, 83.8%; with OVCAR-4 ovarian, 53.9%; in the assay on SK-OV-3 ovarian, 74.9%. Further, the growth with IGROV1 ovarian is 58.2%; in the assay with OVCAR-3 ovarian, 54.4%; in the assay with HS 578T breast it was 73.9%.

As for `O=C(Nc1ccc(NS(=O)(=O)c2ccc(F)cc2)cc1)C12CC3CC(CC(C3)C1)C2`, the growth in the assay with SR leukemia is 75.5%; in the assay with RPMI-8226 leukemia it was 89.3%; in the assay with OVCAR-8 ovarian, 94.7%; with OVCAR-5 ovarian, 97.1%; with OVCAR-4 ovarian it was 99%; in the assay with SK-OV-3 ovarian, 92.5%. Moreover, the growth with IGROV1 ovarian was 102%; in the assay on OVCAR-3 ovarian, 98.6%; in the assay with HS 578T breast it was 94.4%; in the assay on NCI/ADR-RES ovarian, 85.5%.

As to `CN(C)CCCOc1ccc(OCCCN(C)C)c2c1C(=O)c1ccccc1C2=O`, the growth is 2.73% (active) in the assay with SR leukemia; -20.6% (active) in the assay with RPMI-8226 leukemia; 7.14% (active) with OVCAR-8 ovarian; 8.93% (active) in the assay with OVCAR-5 ovarian; 2.16% (active) in the assay with OVCAR-4 ovarian; 13.8% with SK-OV-3 ovarian. Besides, the growth with IGROV1 ovarian is 3.65% (active); in the assay with OVCAR-3 ovarian, 3.4% (active); in the assay on HS 578T breast it was 23%; with NCI/ADR-RES ovarian, 96.1%.

For the compound `COc1ccc(/C(=N\N)C(=O)c2ccccc2)cc1` (tested in a mixture with another compound), the growth was 111% with SR leukemia; 90% in the assay on RPMI-8226 leukemia; 103% in the assay with OVCAR-8 ovarian; 96.7% in the assay with OVCAR-5 ovarian; 95.9% with OVCAR-4 ovarian; 97.7% in the assay with SK-OV-3 ovarian. In addition, the growth was 107% with IGROV1 ovarian, 102% with OVCAR-3 ovarian, 97.1% with HS 578T breast and 102% with NCI/ADR-RES ovarian.

With `COc1cc(CNC(=O)C2CSC3(C)c4ccccc4C(=O)N23)cc(OC)c1OC` (centres undefined), the growth in the assay with SR leukemia is 77.4%; in the assay on RPMI-8226 leukemia, 90.2%; with OVCAR-8 ovarian it was 92.4%; with OVCAR-5 ovarian, 102%; with OVCAR-4 ovarian it was 97%; in the assay on SK-OV-3 ovarian, 104%. For the same compound, the growth in the assay with IGROV1 ovarian is 107%; in the assay with OVCAR-3 ovarian, 112%; in the assay with HS 578T breast it was 94.1%; in the assay with NCI/ADR-RES ovarian it was 102%.

Source of the values: PubChem BioAssay (NCI).
